This is an account of results in article PMC5540273 (PLoS ONE, 2017).

Molecules are shown by their SMILES.

Among the test systems are HIPK3; HIPK4; HPK1; HUNK; ICK; IGF1R; INSRR.
Holding throughout (settings): concentration: 1 μM, replicates: in singlicate; n = 1
For a further assay, the system named is T1, IKK-alpha.
T1 construct: gene CHUK

For another assay, the system named is T2, IKK-beta.
T2 construct: gene IKBKB

The next assay has as its system T3, IKK-epsilon.
T3 construct: gene IKBKE
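Also: KINOMEscan kinase panel screen.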

For `Cc1nnc(-c2ccc(C)c(-c3ccc(C(=O)O)cc3)c2)o1` [GW608005], the “%Inh” value with HIPK3 amounted to 7%; with HIPK4, 0%; with HPK1, 7%; in the assay on HUNK, 0%; in the assay on ICK, 0%; in the assay with IGF1R it was 0%. Further, the “%Inh” value in the assay on IKK-alpha is given as 30%; in the assay with IKK-beta, 25%; in the assay on IKK-epsilon, 1%; in the assay on INSRR it was 10%.
Take `Cc1cccc(-c2nc(Nc3ccc4c(cnn4C)c3)c3ccccc3n2)n1` [GW876731]: the “%Inh” value is 0% in the assay on HIPK3; 14% in the assay on HIPK4; 0% in the assay on HPK1; 35% with HUNK; 10% in the assay with ICK; 0% with IGF1R. The “%Inh” value in the assay with IKK-alpha was determined as 1%; in the assay on IKK-beta, 13%; in the assay on IKK-epsilon it was 21%; in the assay on INSRR it was 15%.
For `COc1cc(Nc2nccc(N3CCC(NC(=O)C(C)c4ccc(Cl)cc4)C3)n2)cc(OC)c1OC` (centres unmarked) [GSK1379757], the “%Inh” value in the assay on HIPK3 stood at 0%; with HIPK4, 0%; with HPK1, 37%; in the assay on HUNK, 16%; with ICK, 0%; with IGF1R, 13%. Moreover, the “%Inh” value in the assay with IKK-alpha is 0%; in the assay on IKK-beta, 0%; in the assay on IKK-epsilon, 23%; in the assay on INSRR, 0%.
On to `CN1C(=O)C(Nc2cc(Cl)c(O)c(Cl)c2)=C(c2ccc(Cl)cc2)C1=O` [SB-404321], for which the “%Inh” value in the assay on HIPK3 worked out at 0%; with HIPK4, 0%; in the assay on HPK1, 12%; with HUNK it was 0%; in the assay with ICK, 6%; in the assay with IGF1R, 0%. For the same molecule, the “%Inh” value with IKK-alpha, with IKK-beta, in the assay on IKK-epsilon and with INSRR was 0% throughout.
Regarding `COc1ccc(-c2cc3c(C)nc(N)nc3n([C@H]3CC[C@H](OCCO)CC3)c2=O)cn1`, the “%Inh” value with HIPK3 is 5%; in the assay on HIPK4, 0%; in the assay on HPK1, 0%; with HUNK, 0%; in the assay with ICK it was 0%; in the assay with IGF1R, 0%. Besides, the “%Inh” value in the assay on IKK-alpha, in the assay on IKK-beta, in the assay on IKK-epsilon and in the assay with INSRR was 0% each time.
`CC(C)(C)c1ccc(C(=O)Nc2cn3cc(-c4ccccc4)ccc3n2)cc1`: the “%Inh” value with HIPK3 came to 20%; in the assay with HIPK4, 0%; in the assay with HPK1 it was 0%; in the assay on HUNK it was 9%; in the assay on ICK, 0%; in the assay on IGF1R it was 0%. The “%Inh” value is given as 5% with IKK-alpha, 6% with IKK-beta, 0% in the assay with IKK-epsilon and 0% in the assay with INSRR.
For `COc1cc2nccc(Nc3ccc(OCc4ccc(NC(C)=O)cc4)cc3)c2cc1OC.Cl` [GW440135], the “%Inh” value in the assay on HIPK3 stood at 0%; in the assay with HIPK4, 0%; in the assay on HPK1 it was 36%; in the assay on HUNK it was 21%; in the assay with ICK it was 0%; in the assay on IGF1R, 0%. The “%Inh” value with IKK-alpha is 10%; in the assay with IKK-beta it was 0%; in the assay with IKK-epsilon, 3%; in the assay on INSRR, 8%.
As for `Fc1cccc(CSc2nnc(-c3ccc4c(c3)CCO4)o2)c1`, the “%Inh” value in the assay on HIPK3 amounted to 6%; in the assay with HIPK4 it was 0%; in the assay on HPK1, 0%; in the assay with HUNK it was 0%; with ICK it was 0%; with IGF1R, 13%. Also, the “%Inh” value is 14% in the assay with IKK-alpha, 10% with IKK-beta, 20% in the assay with IKK-epsilon and 0% in the assay with INSRR.
For the molecule `O=C(Nc1n[nH]c2cc(-c3ccccc3F)ccc12)C1CC1` [SB-733371], the “%Inh” value with HIPK3 was 3%; in the assay with HIPK4 it was 0%; with HPK1, 8%; in the assay with HUNK, 0%; with ICK it was 32%; in the assay with IGF1R, 0%. For the same molecule, the “%Inh” value stood at 0% in the assay on IKK-alpha, 0% with IKK-beta, 0% in the assay on IKK-epsilon and 9% in the assay with INSRR.
`COc1cc(Nc2ccnc3ccc(C(F)(F)F)cc23)cc(OC)c1OC` [GW577382]: the “%Inh” value is listed as 18% in the assay with HIPK3; 0% in the assay with HIPK4; 31% with HPK1; 30% in the assay on HUNK; 0% in the assay with ICK; 0% with IGF1R. In addition, the “%Inh” value in the assay with IKK-alpha is given as 21%; in the assay on IKK-beta, 3%; in the assay with IKK-epsilon it was 0%; in the assay on INSRR it was 4%.
In the case of `O=C(Nc1n[nH]c2nc(-c3ccccc3)c(Br)cc12)C1CC1` [SB-708998], the “%Inh” value with HIPK3 came to 0%; in the assay with HIPK4 it was 6%; with HPK1, 20%; with HUNK, 0%; in the assay with ICK, 0%; with IGF1R, 1%. Also, the “%Inh” value with IKK-alpha was 0%; in the assay on IKK-beta, 5%; in the assay with IKK-epsilon it was 2%; with INSRR, 9%.
For the molecule `Nc1nccc2scc(-c3ccc4c(c3)CCN4C(=O)Cc3ccccc3)c12` [GSK2576924], the “%Inh” value with HIPK3 was determined as 11%; in the assay with HIPK4, 0%; with HPK1 it was 18%; in the assay with HUNK, 0%; with ICK, 0%; in the assay on IGF1R, 1%. Further, the “%Inh” value in the assay with IKK-alpha is 0%; in the assay with IKK-beta it was 0%; in the assay on IKK-epsilon, 12%; in the assay on INSRR, 0%.
Consider `Nc1n[nH]c2nnc(-c3ccccc3)c(-c3ccccc3)c12` [GW554060], for which the “%Inh” value in the assay on HIPK3 was 68%; in the assay with HIPK4, 0%; in the assay on HPK1, 27%; with HUNK, 5%; in the assay with ICK, 0%; with IGF1R, 0%. For the same molecule, the “%Inh” value is 28% in the assay on IKK-alpha, 0% with IKK-beta, 0% in the assay with IKK-epsilon and 0% in the assay with INSRR.
Take `CCn1c(-c2nonc2N)nc2ccccc21` [SB-693162/GW549034]: the “%Inh” value in the assay on HIPK3 is reported as 62%; in the assay on HIPK4, 1%; with HPK1 it was 7%; with HUNK, 36%; with ICK it was 64%; in the assay on IGF1R, 0%. Moreover, the “%Inh” value with IKK-alpha amounted to 23%; with IKK-beta, 49%; with IKK-epsilon, 29%; with INSRR it was 48%.
In the case of `Cc1cccc(-c2cc(-c3c[nH]nc3-c3ccccn3)ccn2)c1` [GW679395], the “%Inh” value with HIPK3 stood at 13%; with HIPK4, 0%; in the assay on HPK1, 32%; with HUNK it was 10%; in the assay on ICK, 9%; in the assay on IGF1R, 0%. Also, the “%Inh” value in the assay on IKK-alpha was determined as 4%; with IKK-beta, 25%; in the assay with IKK-epsilon, 21%; with INSRR, 0%.
`CN1C(=O)C(Nc2ccccc2)=C(c2ccccc2)C1=O` [SB-300079]: the “%Inh” value in the assay on HIPK3 turned out to be 0%; in the assay on HIPK4, 0%; in the assay on HPK1, 0%; with HUNK, 67%; with ICK, 0%; in the assay on IGF1R, 0%. Moreover, the “%Inh” value is on record as 11% with IKK-alpha, 0% in the assay with IKK-beta, 0% with IKK-epsilon and 0% in the assay on INSRR.
Take `Cc1cc(Nc2nc(-c3cccc(C)n3)nc3ccccc23)ccn1` [GW872411]: the “%Inh” value turned out to be 0% with HIPK3; 0% with HIPK4; 0% in the assay on HPK1; 28% in the assay on HUNK; 0% in the assay on ICK; 0% with IGF1R. Also, the “%Inh” value with IKK-alpha, in the assay with IKK-beta, with IKK-epsilon and in the assay on INSRR was 0% each time.
